For 8 compounds, growth results are on record in PubChem BioAssay (NCI).

Compounds without any hit were thinned out: in the full panel of roughly 83,000, 20% have a hit.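 Single-concentration screen, 48 h exposure, 96-well plates. Endpoint: percent growth. Below 10 = active.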 A number with no mark means an inactive call. Active and inactive are the calls of the source.

Among the test systems are DU-145 prostate; K-562 leukemia; MALME-3M melanoma; MDA-MB-231 breast; RXF 393 renal; SF-268 CNS; SF-295 CNS; SF-539 CNS; UACC-257 melanoma; M14 melanoma; HCT-15 colon; HT29 colon; SNB-75 CNS; SNB-19 CNS; U251 CNS; PC-3 prostate; SK-MEL-5 melanoma; UACC-62 melanoma; LOX IMVI melanoma; SK-MEL-28 melanoma.
Common to all, as to experiment: NCI-60 one-dose screen, 48 h (100 = growth as untreated, 0 = no growth, -100 = all killed)
Conditions in all cases: 10 µM unless noted

For `Nc1ncc(-c2ccc3ncnc(Nc4cccc(Cl)c4)c3c2)cn1`, the growth in the assay on DU-145 prostate was 28.9%; with K-562 leukemia it was 58.2%; in the assay on MALME-3M melanoma it was 40.4%; with MDA-MB-231 breast, 42.1%; in the assay on RXF 393 renal, 25.2%; with SF-268 CNS, 42%. Also, the growth in the assay on SF-295 CNS is 44.2%; in the assay on SF-539 CNS, 54.2%; in the assay with UACC-257 melanoma, 65.7%; with M14 melanoma, 60.6%; with HCT-15 colon, 38.8%; in the assay with HT29 colon, 40%. Also, the growth is 49.8% in the assay on SNB-75 CNS; 59.4% in the assay with SNB-19 CNS; 43.6% with U251 CNS; 36.1% with PC-3 prostate; 64.8% in the assay with SK-MEL-5 melanoma; 50.6% in the assay on UACC-62 melanoma. Moreover, the values for the growth with LOX IMVI melanoma and with SK-MEL-28 melanoma were 44.8% and 63.8%, respectively.

As to `Fc1cc2c(cc1Cl)N(c1ncnc3ccc(-c4ccc5n[nH]nc5c4)cc13)CC2`, the growth is 67.1% in the assay with DU-145 prostate; 88.2% with K-562 leukemia; 88.8% with MALME-3M melanoma; 72.8% in the assay on MDA-MB-231 breast; 78.7% with RXF 393 renal; 69.5% in the assay on SF-268 CNS. Further, the growth in the assay on SF-295 CNS is 91.7%; in the assay with SF-539 CNS it was 78.9%; in the assay with UACC-257 melanoma it was 96%; in the assay with M14 melanoma, 94.8%; in the assay on HCT-15 colon it was 95.7%; in the assay on HT29 colon it was 95%. Also, the growth with SNB-75 CNS was 22.1%; in the assay with SNB-19 CNS, 80%; in the assay with U251 CNS, 86.9%; with PC-3 prostate, 71.1%; in the assay on SK-MEL-5 melanoma it was 91.2%; in the assay on UACC-62 melanoma, 78.7%. The values for the growth in the assay on LOX IMVI melanoma and with SK-MEL-28 melanoma were 86% and 86.9%, respectively.

In the case of `CCOC(=O)c1c2c(n3cccc(F)c13)C(=O)c1ncccc1C2=O`, the growth was 3.34% (active) in the assay with DU-145 prostate; 9.2% (active) in the assay on K-562 leukemia; 25.6% with MALME-3M melanoma; 38.2% in the assay with MDA-MB-231 breast; 1.36% (active) in the assay on RXF 393 renal; 20.9% with SF-268 CNS. The growth was 3.24% (active) in the assay on SF-295 CNS; -9.12% (active) in the assay with SF-539 CNS; 12.7% in the assay with UACC-257 melanoma; -33.1% (active) in the assay on M14 melanoma; 12.7% in the assay with HCT-15 colon; 8.73% (active) with HT29 colon. Besides, the growth in the assay with SNB-75 CNS was 28.7%; in the assay on SNB-19 CNS it was 11.3%; in the assay on U251 CNS, -35.5% (active); with PC-3 prostate it was 13.7%; in the assay with SK-MEL-5 melanoma, -23% (active); in the assay on UACC-62 melanoma it was -33.4% (active). Also, the growth was -20.9% (active) in the assay with LOX IMVI melanoma and 37.4% in the assay on SK-MEL-28 melanoma.

As to `Cc1c(O)cc(-c2cnc(Nc3ccccc3)s2)c(O)c1C`, the growth in the assay with DU-145 prostate was 105%; in the assay on K-562 leukemia, 87.2%; in the assay with MALME-3M melanoma, 107%; with MDA-MB-231 breast, 99.2%; in the assay with RXF 393 renal it was 99.5%; in the assay on SF-268 CNS, 105%. The growth was 98.9% with SF-295 CNS; 95% with SF-539 CNS; 106% in the assay with UACC-257 melanoma; 93.6% with M14 melanoma; 92.2% in the assay with HCT-15 colon; 109% with HT29 colon. The growth with SNB-75 CNS is 104%; with SNB-19 CNS it was 106%; with U251 CNS it was 100%; in the assay with PC-3 prostate it was 76%; in the assay on SK-MEL-5 melanoma, 93.4%; with UACC-62 melanoma, 78.1%. For the same compound, the growth in the assay with LOX IMVI melanoma was 78.3%; with SK-MEL-28 melanoma it was 104%.

As to `CN1CCN(C(=O)c2ccc(NC(=O)c3cc4c(nn3)NCCN4Cc3cc(Cl)ccc3Cl)cc2)CC1`, the growth is 88.2% in the assay with DU-145 prostate; 6.45% (active) in the assay on K-562 leukemia; 73.8% with MALME-3M melanoma; 82.2% in the assay on MDA-MB-231 breast; 64.2% in the assay on RXF 393 renal; 58.9% in the assay with SF-268 CNS. Further, the growth is 67.6% in the assay with SF-295 CNS; 52.3% in the assay with SF-539 CNS; 101% in the assay on UACC-257 melanoma; 72.6% with M14 melanoma; 68% with HCT-15 colon; 63.2% in the assay on HT29 colon. The growth in the assay on SNB-75 CNS is 79.4%; in the assay on SNB-19 CNS, 92.2%; in the assay with U251 CNS, 65.6%; in the assay with PC-3 prostate, 71.1%; in the assay with SK-MEL-5 melanoma, 75.2%; with UACC-62 melanoma it was 92.5%. Further, the growth with LOX IMVI melanoma is 59.4%; with SK-MEL-28 melanoma, 89%.

As to `CC/C(=C(/c1ccc(Cl)cc1)c1ccc(OCCN(C)C)cc1)c1ccc(Cl)cc1`, the growth in the assay on DU-145 prostate is 77.7%; in the assay with K-562 leukemia, 16%; in the assay with MALME-3M melanoma, 73.9%; in the assay on MDA-MB-231 breast, 83.3%; with RXF 393 renal, 68.5%; in the assay with SF-268 CNS, 77.4%. In addition, the growth in the assay on SF-295 CNS is 69.7%; with SF-539 CNS, 86.2%; in the assay with UACC-257 melanoma, 72.2%; in the assay on M14 melanoma it was 88.1%; in the assay with HCT-15 colon it was 32.2%; in the assay with HT29 colon, 22.4%. Moreover, the growth in the assay with SNB-75 CNS is 61.9%; with SNB-19 CNS, 78.4%; in the assay on U251 CNS, 37.8%; with PC-3 prostate, 71.4%; with SK-MEL-5 melanoma, 86.4%; with UACC-62 melanoma, 96.3%. Besides, the figures for the growth with LOX IMVI melanoma and in the assay on SK-MEL-28 melanoma were 65.3% and 90.3%, respectively.

As to `CC(C)=CC(=O)OCC(=O)O[C@@H]1C[C@]2(C(C)C)O[C@@]1(C)[C@@H]1CC[C@@H](C)[C@H]1[C@@H]2OC(=O)/C=C/c1ccccc1`, the growth is 96.8% in the assay on DU-145 prostate; 60.7% in the assay on K-562 leukemia; 99.8% in the assay with MALME-3M melanoma; 90.9% in the assay on MDA-MB-231 breast; 1.65% (active) in the assay on RXF 393 renal; 62.3% in the assay on SF-268 CNS. Besides, the growth in the assay with SF-295 CNS is 95.4%; in the assay on SF-539 CNS it was 104%; in the assay with UACC-257 melanoma, 86.8%; in the assay with M14 melanoma it was 88.1%; in the assay with HCT-15 colon, 86.8%; in the assay on HT29 colon it was 85.8%. The growth with SNB-75 CNS was 88.7%; in the assay with SNB-19 CNS, 99.3%; in the assay with U251 CNS, 81.8%; with PC-3 prostate, 63.7%; in the assay on SK-MEL-5 melanoma, 90.5%; in the assay with UACC-62 melanoma, 78.5%. Further, the growth in the assay with LOX IMVI melanoma is 86.9%; in the assay on SK-MEL-28 melanoma, 103%.

Take `COc1ccccc1CNc1c2ccccc2nc2ccccc12`: the growth in the assay with DU-145 prostate was 50.5%; in the assay with K-562 leukemia, 10.1%; in the assay on MALME-3M melanoma, 45.9%; with MDA-MB-231 breast, 57.6%; with RXF 393 renal, 30.6%; in the assay with SF-268 CNS, 65.1%. The growth with SF-295 CNS was 37.4%; in the assay with SF-539 CNS, 21.2%; in the assay on UACC-257 melanoma, 64.1%; with M14 melanoma, 40.8%; in the assay on HCT-15 colon, 26%; in the assay on HT29 colon, 17.7%. The growth with SNB-75 CNS is 63.5%; with SNB-19 CNS, 35.8%; in the assay on U251 CNS, 38.6%; in the assay with PC-3 prostate, 43.2%; in the assay with SK-MEL-5 melanoma it was 59.2%; in the assay on UACC-62 melanoma, 60.5%. Besides, the growth in the assay with LOX IMVI melanoma was 18.9%; with SK-MEL-28 melanoma it was 80%.
